Results reported in PubChem BioAssay (NCATS).
Inconclusive results are not listed. Activity calls are given as the source filed them. Calls come from the whole dose curve; as a rule, active = well fitted curve in the direction sought with a large enough effect; inconclusive = small, poorly fitted or top-dose-only effect, or another doubt; inactive = no such curve, though single readings can be large; an effect the other way counts as inactive or inconclusive.

molecular target: ATP-dependent DNA helicase Q1 (Homo sapiens) (UniProt P46063); experiment: qHTS Validation Assay for Inhibitors of RecQ-Like Dna Helicase 1 (RECQ1) (AID 2353); conditions: recombinant RECQ1 helicase DNA unwinding assay; series mostly up to 25.6 µM; activity change, negative = inhibition: at the top concentration
Sequence (P46063 whole entry, looked up): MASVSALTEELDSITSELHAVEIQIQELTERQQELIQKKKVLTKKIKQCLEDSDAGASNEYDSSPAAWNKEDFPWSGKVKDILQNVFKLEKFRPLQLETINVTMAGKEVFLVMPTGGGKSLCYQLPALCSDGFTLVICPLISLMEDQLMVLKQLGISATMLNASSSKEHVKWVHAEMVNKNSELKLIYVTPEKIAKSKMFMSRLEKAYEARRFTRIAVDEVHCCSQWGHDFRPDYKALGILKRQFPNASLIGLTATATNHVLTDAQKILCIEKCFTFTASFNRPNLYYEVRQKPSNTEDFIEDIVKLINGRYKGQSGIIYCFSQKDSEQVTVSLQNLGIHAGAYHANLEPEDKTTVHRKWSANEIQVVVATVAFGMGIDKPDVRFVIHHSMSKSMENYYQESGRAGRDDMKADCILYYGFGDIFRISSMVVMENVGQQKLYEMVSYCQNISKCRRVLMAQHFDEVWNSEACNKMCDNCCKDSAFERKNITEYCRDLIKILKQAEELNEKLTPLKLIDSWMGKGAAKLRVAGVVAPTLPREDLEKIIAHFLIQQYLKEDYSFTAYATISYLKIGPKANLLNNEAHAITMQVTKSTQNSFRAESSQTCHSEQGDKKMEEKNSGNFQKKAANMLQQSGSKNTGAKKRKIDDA
In short: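 RECQ1T1 50 nM; forked duplex (20 bp + 30-nt ss tails) 200 nM, ATP 2 mM final; pH 8.0, 2 mM MgCl2, 2.5 ug/ml poly(dI-dC); 15 min compound preincubation; discontinuous kinetic read over 2 h at RT.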
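Note: plate controls were DMSO vehicle for no effect and enzyme-free control for full effect.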

| Compound | activity change, negative = inhibition |
| --- | --- |
| CC(N=C(NC#N)Nc1ccncc1)C(C)(C)C (centres undefined) | -6.41% (inactive) |
| Cc1ccc(/C(=C\CN2CCCC2)c2ccccn2)cc1 | 4.74% (inactive) |
| CCN(CC)CCOCCOC(=O)C1(c2ccccc2)CCCC1 | -3.44% (inactive) |
| COCCCC/C(=N\OCCN)c1ccc(C(F)(F)F)cc1 | 1.53% (inactive) |
| Cc1nc2ccccn2c(=O)c1CCN1CCC(C(=O)c2ccc(F)cc2)CC1 | 11.4% (inactive) |
| COC(=O)[C@@H](N)Cc1ccc(O)c(O)c1 | 2.46% (inactive) |
| CCCN1C[C@H](CSC)C[C@@H]2c3cccc4[nH]cc(c34)C[C@H]21 | -0.813% (inactive) |
| COc1ccc([C@@H]2Sc3ccccc3N(CCN(C)C)C(=O)[C@@H]2OC(C)=O)cc1 | -10.5% (inactive) |
| Cc1scc2c1N(C(=O)CN1CCN(C)CC1)c1ccccc1NC2=O | -0.888% (inactive) |
| C[C@]12CCC(=O)C=C1CC[C@@H]1[C@@H]2CC[C@@]2(C)[C@H]1CC[C@]2(O)C(=O)CO | -10.3% (inactive) |
| CCn1cc(C(=O)O)c(=O)c2cc3c(cc21)OCO3 | -4.89% (inactive) |
| CN(C)C/C=C(/c1ccc(Br)cc1)c1cccnc1 | 0.376% (inactive) |
| CN(C(=O)CCCOc1ccc2[nH]c(=O)ccc2c1)C1CCCCC1 | -0.0167% (inactive) |
| NC(N)=N/N=C/c1c(Cl)cccc1Cl | 13.2% (inactive) |
| CCn1nc(C(=O)O)c(=O)c2cc3c(cc21)OCO3 | -6.78% (inactive) |
| COC(=O)C1=C(C)NC(C)=C(C(=O)OCCN(C)Cc2ccccc2)C1c1cccc([N+](=O)[O-])c1 (centres undefined) | -13.6% (inactive) |
| Brc1c(NC2=NCCN2)ccc2nccnc12 | 4.29% (inactive) |
| C[N+](C)(C)CCCCCCCCCC[N+](C)(C)C | -1.72% (inactive) |
| CCOC(=O)c1cnc2c(cnn2CC)c1NN=C(C)C | 1.47% (inactive) |
| CNCCCN1c2ccccc2CCc2ccccc21 | 1.41% (inactive) |
| CSc1ccc(C(=O)c2[nH]c(=O)[nH]c2C)cc1 | -3.32% (inactive) |

molecular target: RecQ-like DNA helicase BLM (Homo sapiens) (UniProt P54132); experiment: qHTS Validation Assay for Inhibitors of Bloom's syndrome helicase (BLM) (AID 2364); conditions: BLM helicase DNA unwinding, fluorescence, in vitro; series mostly up to 57.1 µM; activity change, negative = inhibition: at the top concentration
Sequence (P54132 whole entry, looked up): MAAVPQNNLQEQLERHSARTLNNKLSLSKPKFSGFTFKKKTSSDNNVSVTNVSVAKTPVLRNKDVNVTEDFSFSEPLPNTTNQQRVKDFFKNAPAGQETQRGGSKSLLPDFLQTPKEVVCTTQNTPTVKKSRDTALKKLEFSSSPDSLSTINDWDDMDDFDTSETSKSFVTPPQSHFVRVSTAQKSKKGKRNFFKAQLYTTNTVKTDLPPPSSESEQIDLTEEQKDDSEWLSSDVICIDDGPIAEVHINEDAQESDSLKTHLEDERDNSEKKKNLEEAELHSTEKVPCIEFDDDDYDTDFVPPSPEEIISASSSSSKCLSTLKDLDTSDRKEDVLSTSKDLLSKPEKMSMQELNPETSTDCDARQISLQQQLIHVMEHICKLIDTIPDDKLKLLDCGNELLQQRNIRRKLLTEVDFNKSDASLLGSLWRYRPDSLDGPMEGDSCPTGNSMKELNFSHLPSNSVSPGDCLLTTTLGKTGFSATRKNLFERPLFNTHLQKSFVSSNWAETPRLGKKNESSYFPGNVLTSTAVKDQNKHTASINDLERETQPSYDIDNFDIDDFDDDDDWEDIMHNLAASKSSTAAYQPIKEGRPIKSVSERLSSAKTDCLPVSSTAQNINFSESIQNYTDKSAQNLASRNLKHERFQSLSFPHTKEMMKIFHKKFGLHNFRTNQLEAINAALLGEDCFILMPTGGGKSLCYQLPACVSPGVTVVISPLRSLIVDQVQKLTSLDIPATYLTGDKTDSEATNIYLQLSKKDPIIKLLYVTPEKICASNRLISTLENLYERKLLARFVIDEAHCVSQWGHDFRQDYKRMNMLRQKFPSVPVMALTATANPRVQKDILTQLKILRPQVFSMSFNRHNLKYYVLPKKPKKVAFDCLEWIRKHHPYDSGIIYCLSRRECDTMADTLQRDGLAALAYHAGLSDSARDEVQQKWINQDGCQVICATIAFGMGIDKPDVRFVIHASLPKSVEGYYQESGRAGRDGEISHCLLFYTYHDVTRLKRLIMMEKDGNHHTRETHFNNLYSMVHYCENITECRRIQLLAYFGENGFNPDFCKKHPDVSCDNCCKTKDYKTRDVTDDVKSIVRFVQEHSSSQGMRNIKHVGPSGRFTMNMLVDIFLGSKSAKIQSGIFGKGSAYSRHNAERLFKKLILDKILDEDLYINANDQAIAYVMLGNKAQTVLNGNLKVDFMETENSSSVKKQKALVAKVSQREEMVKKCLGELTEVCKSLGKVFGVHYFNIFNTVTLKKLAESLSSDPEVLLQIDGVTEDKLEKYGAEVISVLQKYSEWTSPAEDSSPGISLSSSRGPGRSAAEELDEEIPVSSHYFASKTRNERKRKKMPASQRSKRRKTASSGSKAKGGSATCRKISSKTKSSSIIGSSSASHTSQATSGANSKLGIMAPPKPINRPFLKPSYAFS
In short: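 50 nM BLM preincubated 15 min at room temperature with compound in pH 8.0 Tris buffer containing 2.5 ug/ml poly(dI-dC); started with 200 nM TAMRA/BHQ-2 forked duplex and 2 mM ATP (final). Unwinding read as TAMRA fluorescence increase, two reads 2 h apart.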

| Compound | activity change, negative = inhibition |
| --- | --- |
| CCN(CC)CCOCCOC(=O)C1(c2ccccc2)CCCC1 | -3.08% (inactive) |
| Cc1nc2ccccn2c(=O)c1CCN1CCC(C(=O)c2ccc(F)cc2)CC1 | 2.78% (inactive) |
| COC(=O)[C@@H](N)Cc1ccc(O)c(O)c1 | -11.2% (inactive) |
| Cc1scc2c1N(C(=O)CN1CCN(C)CC1)c1ccccc1NC2=O | -12% (inactive) |
| CCn1cc(C(=O)O)c(=O)c2cc3c(cc21)OCO3 | -2.61% (inactive) |
| CN(C)C/C=C(/c1ccc(Br)cc1)c1cccnc1 | -9.83% (inactive) |
| C[N+](C)(C)CCCCCCCCCC[N+](C)(C)C | -6.14% (inactive) |
| CNCCCN1c2ccccc2CCc2ccccc21 | -5.04% (inactive) |
